Measurements reported in PubChem BioAssay (Tox21).
Records with an inconclusive call do not appear. The source made the active and inactive calls. Unless noted, calls follow the shape of the full dose curve.

Experiments:
[1] = Nuclear factor erythroid 2-related factor 2/antioxidant responsive element (Nrf2/ARE) small molecule agonists: qHTS cell viability counter screen in human keratinocytes (AID 1919968; active = well fitted curve in the direction sought with a large enough effect in the repeat runs; an effect the other way counts as inactive or inconclusive; also: nearly all actives have a fitted effect of over 55% in size)
Method in brief: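 Cells of the KeratinoSens line were plated at 1,500 per well and left for 5 h before compound transfer from DMSO stocks. After a 23 h incubation (37 C, 5% CO2), CellTiter-Fluor was added. Signal was taken as fluorescence intensity 1 h later.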

[2] = Nuclear factor erythroid 2-related factor 2/antioxidant responsive element (Nrf2/ARE) small molecule agonists: luciferase reporter gene qHTS assay in human keratinocytes (AID 1919969); also: nearly all actives have a fitted effect of over 35% in size; also: potency is read from the fitted curve at half-maximal effect
[3] = target: KiSS-1 receptor (Homo sapiens) (UniProt Q969F8); assay: Human kisspeptin (KISS1R) small molecule agonists, calcium flux assay in KISS1R-HEK293 cells (AID 1920064; active = well fitted curve in the direction sought with a large enough effect in the repeat runs; an effect the other way counts as inactive or inconclusive)
Method in brief: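 Cell line: HEK293, stable human KISS1R. Dye loading 1 h at 37 C after 18 h culture. Read: kinetic fluorescence, 480/540 nm, 3 min at 1 s intervals.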

[4] = G protein-coupled receptor (GPCR) small molecule agonists, calcium flux assay: HEK293 wild type cell line counter screen (AID 1920065)
Method in brief: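 Tox21 10K compounds, 15 concentrations each in triplicate, pin-transferred in DMSO onto dye-loaded cells; kinetic read at 480/540 nm for 3 min, 1 s intervals.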

[5] = p53 small molecule agonists, cell-based qHTS assay with human liver microsomes (AID 1963577);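 also: p53 response element beta-lactamase reporter cells with liver microsomes plus NADPH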
Method in brief: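 p53RE-bla cells; 5 h settle, 37 C/5% CO2; cpd + HLM 0.5 mg/mL + NADPH 0.5 mg/mL (final); 16 h 37 C; LiveBLAzer 2 h RT dark; fluorescence readout.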

[6] = p53 small molecule agonists, cell-based qHTS assay with rat liver microsomes (AID 1963578)
Method in brief: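 Rat liver microsome activation: microsomes 0.5 mg/mL, NADPH 0.5 mg/mL final; p53RE-bla cells, 16 h 37 C; LiveBLAzer readout, 2 h RT dark.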

[7] = p53 small molecule agonists, cell-based qHTS assay with human liver microsomes: qHTS cell viability counter screen (AID 1963579); also: nearly all actives have a fitted effect of over 45% in size; also: potency is read from the fitted curve at half-maximal effect
Method in brief: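 Luminescent CellTiter-Glo read-out, 30 min at room temperature, gauged cytotoxicity in p53RE-bla cells exposed 16 h at 37 C to DMSO-dissolved compounds with metabolic activation by human liver microsomes and NADPH, each 0.5 mg/mL final.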

[8] = p53 small molecule agonists, cell-based qHTS assay with rat liver microsomes: qHTS cell viability counter screen (AID 1963580); also: nearly all actives have a fitted effect of over 45% in size
Method in brief: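 Rat liver microsome (0.5 mg/mL final) and NADPH (0.5 mg/mL final) co-incubation with compounds for 16 h at 37 C on HCT-116 p53RE-bla cells; cytotoxicity taken from intracellular ATP luminescence.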

[9] = p53 small molecule agonists, cell-based qHTS assay: qHTS cell viability counter screen (AID 1963581); also: nearly all actives have a fitted effect of over 45% in size
Method in brief: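 ATP content measured by luminescence in HCT-116 p53RE-bla cells treated 16 h at 37 C, same wells as the reporter screen.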

[10] = p53 small molecule agonists, cell-based qHTS assay (AID 1963582; active = well fitted activation curve with a large enough effect in the signal ratio in the repeat runs, not every such curve was filed as active; the % refers to the signal ratio)
Method in brief: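 16 h compound exposure (37 C) of p53 response element–bla cells, preceded by 5 h recovery at 37 C/5% CO2; read-out via LiveBLAzer B/G FRET substrate, 2 h RT, fluorescence intensity.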

[11] = target: 5-hydroxytryptamine receptor 2A (Homo sapiens) (UniProt P28223); assay: 5-hydroxytryptamine receptor 2A (HTR2A) small molecule antagonists, cell-based qHTS assay (AID 1963586); also: nearly all actives have a fitted effect of over 45% in size
Method in brief: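 CHO cells stably expressing human HTR2A were plated for 18 h at 37 C, then loaded with calcium dye for 1 h. Compounds were preincubated 5 min at room temperature before DOI (4 nM solution) was added. Kinetic fluorescence was read for 3 min.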

[12] = target: Muscarinic acetylcholine receptor M1 (Homo sapiens) (UniProt P11229); assay: Cholinergic receptor muscarinic 1 (CHRM1) small molecule antagonists, cell-based qHTS assay (AID 1963588); also: nearly all actives have a fitted effect of over 40% in size
Method in brief: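 Compounds were tested at 15 concentrations in three independent runs. Dye-loaded CHRM1-CHO cells were exposed 5 min at room temperature before stimulation by acetylcholine added at 50nM. Intracellular calcium was read kinetically on FDSS for 3 min.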

[13] = target: Muscarinic acetylcholine receptor M1 (Homo sapiens) (UniProt P11229); assay: Cholinergic receptor muscarinic 1 (CHRM1) small molecule agonists, cell-based qHTS assay (AID 1963589); also: nearly all actives have a fitted effect of over 35% in size; also: potency is read from the fitted curve at half-maximal effect
Method in brief: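 Homogeneous fluorescence calcium flux, agonist mode. Human M1-expressing CHO cells; compound dosed at 15 concentrations, three independent runs; signal sampled every 1 sec.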

[14] = cAMP Responsive Elements (CRE) small molecule agonists, cell-based qHTS assay (AID 1963590)
Method in brief: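 HEK 293T cells stably bearing CRE-bla were plated at 2,000 cells per well and rested 18 h. Compounds, positive controls or DMSO were added for 3 h at 37 C. LiveBLAzer B/G substrate was then loaded for 2 h at room temperature.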

[15] = cAMP Responsive Elements (CRE) small molecule antagonists, cell-based qHTS assay (AID 1963591; active = well fitted inhibition curve with a large enough effect in the signal ratio in the repeat runs, not every such curve was filed as active; the % refers to the signal ratio)
Method in brief: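 First, CRE-bla HEK293T cells settled 18 h at 37 C. Next, compound and 0.25 uM final NKH477 were applied for 3 h. Last, LiveBLAzer B/G substrate was loaded for 2 h at room temperature.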

[16] = target: Beta-2 adrenergic receptor (Homo sapiens) (UniProt P07550); assay: Adrenergic beta2 receptor (ADRB2) small molecule antagonists, cell-based qHTS assay (AID 1963592); also: series mostly up to about 92 µM; nearly all actives have a fitted effect of over 50% in size
Method in brief: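 Assay format: CHO-ADRB2 cells, 18-20hr seeding at 37C/5% CO2, then compound plus 1nM isoproterenol agonist mix for 0.5hr RT. Homogeneous time-resolved fluorescence cAMP detection after 1hr, expressed as 665/615 nm ratio.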

[17] = target: D(2) dopamine receptor (Homo sapiens) (UniProt P14416); assay: Dopamine D2 receptor (DRD2) small molecule agonists, cell-based qHTS assay (AID 1963594); also: nearly all actives have a fitted effect of over 35% in size
Method in brief: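 cAMP accumulation in DRD2-HEK293 cells measured by HTRF after 1 h detection; compounds added 10 min before NKH477 (200nM […]) forskolin-analogue stimulation, 30 min at room temperature, with Ro20-1724 present at 0.1 mM final.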

[18] = target: D(2) dopamine receptor (Homo sapiens) (UniProt P14416); assay: Dopamine D2 receptor (DRD2) small molecule antagonists, cell-based qHTS assay (AID 1963595; active = well fitted inhibition curve with a large enough effect in the signal ratio in the repeat runs, with a control signal flat; the % refers to the signal ratio)
Method in brief: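 Antagonist mode in DRD2-HEK293 cells: after compound addition with 0.1 mM Ro20-1724, cells received quinpirole (12 nM) and NKH477 (200 nM) for 30 min at room temperature; HTRF cAMP read after 1 h detection.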

[19] = target: 5-hydroxytryptamine receptor 2A (Homo sapiens) (UniProt P28223); assay: 5-hydroxytryptamine receptor 2A (HTR2A) small molecule agonists, cell-based qHTS assay (AID 1963587); also: nearly all actives have a fitted effect of over 30% in size
Method in brief: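 Kinetic calcium-flux fluorescence (2 min, 1 sec intervals) after compound addition in agonist mode. HTR2A-CHO cells were cultured 18 h, then dye-loaded 1 h at 37 C.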

[20] = target: Beta-2 adrenergic receptor (Homo sapiens) (UniProt P07550); assay: Adrenergic beta2 receptor (ADRB2) small molecule agonists, cell-based qHTS assay (AID 1963593);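 also: CHO cells stably overexpressing human ADRB2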
Method in brief: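 CHO cells stably over-expressing ADRB2 were plated overnight at 37C, then dosed with compounds plus a stimulation mix containing 100uM IBMX and 25uM Ro-20-1724 for 0.5hr at room temperature. cAMP was measured by HTRF competition, 1hr.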

Measured: Potency

D(2) dopamine receptor (Homo sapiens), sequence (P14416 whole entry, looked up): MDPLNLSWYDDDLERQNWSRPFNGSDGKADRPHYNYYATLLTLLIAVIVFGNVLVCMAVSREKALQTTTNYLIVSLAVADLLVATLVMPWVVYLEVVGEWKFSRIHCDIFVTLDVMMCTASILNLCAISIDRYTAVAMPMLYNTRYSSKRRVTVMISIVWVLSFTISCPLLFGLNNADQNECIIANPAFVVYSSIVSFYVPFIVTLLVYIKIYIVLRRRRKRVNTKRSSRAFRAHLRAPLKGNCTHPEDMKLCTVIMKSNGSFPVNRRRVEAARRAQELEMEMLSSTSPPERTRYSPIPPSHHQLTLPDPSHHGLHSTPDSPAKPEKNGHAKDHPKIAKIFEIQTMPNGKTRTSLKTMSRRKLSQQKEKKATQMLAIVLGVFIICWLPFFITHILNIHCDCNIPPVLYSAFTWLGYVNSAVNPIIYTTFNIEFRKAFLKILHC
Beta-2 adrenergic receptor (Homo sapiens), sequence (P07550 whole entry, looked up): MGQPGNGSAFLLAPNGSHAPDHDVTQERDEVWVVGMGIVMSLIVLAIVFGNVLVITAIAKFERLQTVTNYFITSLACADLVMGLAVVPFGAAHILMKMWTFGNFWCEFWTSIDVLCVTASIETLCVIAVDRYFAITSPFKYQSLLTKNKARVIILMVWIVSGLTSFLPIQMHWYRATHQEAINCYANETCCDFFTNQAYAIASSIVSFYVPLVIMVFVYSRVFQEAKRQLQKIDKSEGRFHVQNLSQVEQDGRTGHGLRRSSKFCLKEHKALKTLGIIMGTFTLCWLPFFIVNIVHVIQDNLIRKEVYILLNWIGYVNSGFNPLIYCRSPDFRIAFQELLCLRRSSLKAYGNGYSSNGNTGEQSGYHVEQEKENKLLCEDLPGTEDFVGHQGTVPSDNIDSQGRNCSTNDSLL
Muscarinic acetylcholine receptor M1 (Homo sapiens), sequence (P11229 whole entry, looked up): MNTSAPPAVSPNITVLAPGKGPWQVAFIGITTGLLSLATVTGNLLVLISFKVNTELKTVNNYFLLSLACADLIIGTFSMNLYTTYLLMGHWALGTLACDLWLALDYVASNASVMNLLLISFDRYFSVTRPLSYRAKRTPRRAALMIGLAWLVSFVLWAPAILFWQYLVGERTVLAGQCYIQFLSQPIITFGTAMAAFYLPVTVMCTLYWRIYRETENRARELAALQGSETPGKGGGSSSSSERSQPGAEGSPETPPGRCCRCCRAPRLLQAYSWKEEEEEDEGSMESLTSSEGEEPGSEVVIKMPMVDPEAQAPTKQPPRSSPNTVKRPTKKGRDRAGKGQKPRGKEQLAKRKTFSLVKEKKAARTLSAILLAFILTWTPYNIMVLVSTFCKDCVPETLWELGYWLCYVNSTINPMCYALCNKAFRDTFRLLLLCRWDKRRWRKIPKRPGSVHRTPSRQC
5-hydroxytryptamine receptor 2A (Homo sapiens), sequence (P28223 whole entry, looked up): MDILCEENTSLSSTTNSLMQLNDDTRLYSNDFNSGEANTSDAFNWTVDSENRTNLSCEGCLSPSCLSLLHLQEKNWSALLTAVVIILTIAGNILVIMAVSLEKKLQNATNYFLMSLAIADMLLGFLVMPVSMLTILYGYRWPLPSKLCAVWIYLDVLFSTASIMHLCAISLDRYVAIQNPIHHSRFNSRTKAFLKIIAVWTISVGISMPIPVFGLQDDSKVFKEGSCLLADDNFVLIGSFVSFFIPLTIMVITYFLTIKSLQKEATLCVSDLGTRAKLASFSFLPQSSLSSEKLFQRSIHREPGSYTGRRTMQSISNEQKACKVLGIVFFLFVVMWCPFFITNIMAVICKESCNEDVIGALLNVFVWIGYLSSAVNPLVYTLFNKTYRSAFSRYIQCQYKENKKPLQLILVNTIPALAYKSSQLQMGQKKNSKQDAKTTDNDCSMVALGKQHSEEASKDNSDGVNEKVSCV
KiSS-1 receptor (Homo sapiens), sequence (Q969F8 whole entry, looked up): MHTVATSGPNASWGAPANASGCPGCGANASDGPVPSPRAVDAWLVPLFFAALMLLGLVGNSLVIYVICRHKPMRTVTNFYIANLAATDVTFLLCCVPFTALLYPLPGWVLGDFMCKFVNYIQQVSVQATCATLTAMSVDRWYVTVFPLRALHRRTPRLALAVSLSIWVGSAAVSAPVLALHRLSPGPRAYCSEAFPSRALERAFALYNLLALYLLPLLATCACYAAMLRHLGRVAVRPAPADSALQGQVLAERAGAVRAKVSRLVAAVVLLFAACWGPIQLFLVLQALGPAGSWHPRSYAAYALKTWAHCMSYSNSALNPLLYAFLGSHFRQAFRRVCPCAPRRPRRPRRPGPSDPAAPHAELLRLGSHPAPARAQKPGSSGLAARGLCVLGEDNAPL

C=CCON/C(CCC)=C1\C(=O)CC(C)(C)C(C(=O)OC)=C1O
inactive: [1] | [2] | [3] | [4] | [5] | [6] | [7] | [8] | [9] | [10] | [11] | [12] | [14] | [15] | [16] | [17] | [18]
active: [13] 4.84 µM

O=C(CCOCCOCCOCCOCCC(=O)Nc1c(I)cc(I)c(C(=O)O)c1I)Nc1c(I)cc(I)c(C(=O)O)c1I
inactive: [1] | [2] | [3] | [4] | [5] | [6] | [7] | [8] | [9] | [10] | [19] | [12] | [13] | [14] | [15] | [16] | [20] | [17] | [18]

C/C=C(\C)C(=O)OCCC(C)CCC=C(C)C (centres undefined)
inactive: [1] | [2] | [3] | [4] | [5] | [6] | [7] | [8] | [10] | [11] | [19] | [12] | [14] | [16] | [17] | [18]

Cc1ccc2sc3cccc(C)c3c2c1
inactive: [1] | [2] | [3] | [4] | [5] | [6] | [7] | [9] | [10] | [11] | [12] | [14] | [15] | [16] | [17] | [18]

COc1c(Br)cc(Br)c(C)c1Br
inactive: [1] | [2] | [3] | [4] | [5] | [6] | [7] | [8] | [9] | [10] | [19] | [13] | [14] | [15] | [16] | [17] | [18]

CCCCCCCCCC#N
active: [2] 68.2 µM | [7] 11.4 µM
inactive: [1] | [3] | [4] | [5] | [6] | [9] | [10] | [19] | [12] | [14] | [15] | [16] | [17] | [18]

CCCCCCCCCCCC
inactive: [1] | [2] | [3] | [4] | [5] | [6] | [8] | [9] | [10] | [11] | [19] | [12] | [13] | [14] | [15] | [17] | [18]
